High-throughput results (PubChem BioAssay)
This is a sample that favours compounds with a hit; in the whole collection about 3.8% have one here.
TIM10 inh: growth inhibitors of TIM10 yeast strain. S. cerevisiae TIM10 strain growth, BacTiter-Glo luminescence, 24 h. inhibition, % at 10 µM. hit rate 1.4% among 330,000;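 active means inhibition of 40% or more at the single tested concentration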;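 further: wild-type TIM10 isogenic control strain grown at permissive 25 °C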
tim23-1 inh: inhibits growth of tim23-1 mutant yeast; S. cerevisiae tim23-1 growth, BacTiter-Glo luminescence, 24 h; inhibition, % at 20 µM; hit rate 1.3% among 330,000; AID 463212;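 active means growth inhibition of the mutant yeast at or above 50%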;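 further: temperature-sensitive mutant grown at 25 °C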
tim10-1 inh: tim10-1 yeast growth inhibition; S. cerevisiae tim10-1 ts strain growth, BacTiter-Glo, 24 h; inhibition, % at 20 µM; hit rate 2.2% among 330,000; AID 463190;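 active means inhibition of at least 40%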;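 further: mutant grown at 25 °C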
B2AR ag: human beta-2 adrenergic receptor agonism by FAP; AID 504454; hit rate 0.43% among 340,000; response, % (no concentration beside the values); Am2.2-beta2AR cells, FAP receptor internalization, flow cytometry;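 active means response above a set limit, near 3 SD of response in nonfluorescent compounds, cut at about 42% in these data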
Target sequence (P07550 whole entry, looked up): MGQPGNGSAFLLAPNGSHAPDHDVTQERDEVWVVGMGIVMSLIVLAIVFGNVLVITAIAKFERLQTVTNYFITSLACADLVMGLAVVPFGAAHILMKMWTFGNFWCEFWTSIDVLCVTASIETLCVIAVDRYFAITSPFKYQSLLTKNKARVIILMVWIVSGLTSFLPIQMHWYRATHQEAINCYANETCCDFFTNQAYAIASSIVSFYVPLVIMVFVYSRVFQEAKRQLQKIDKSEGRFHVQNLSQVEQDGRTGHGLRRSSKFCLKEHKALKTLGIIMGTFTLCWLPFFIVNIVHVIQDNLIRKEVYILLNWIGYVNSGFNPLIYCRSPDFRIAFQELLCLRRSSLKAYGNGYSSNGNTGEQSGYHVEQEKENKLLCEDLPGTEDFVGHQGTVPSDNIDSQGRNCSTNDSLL
PfHsp90 set2: inhibits growth of yeast expressing Plasmodium falciparum Hsp90; hit rate 0.32% among 310,000; inhibition, % at 9.4 µM; AID 504621; S. cerevisiae expressing PfHsp90, BacTiter-Glo ATP, 48 h; yeast lacking PDR1 and PDR3 efflux regulators;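 active means every replicate shows inhibition above about 80%, whatever the replicate mean, limit read from the data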
tim10-1 conf: confirmation of tim10-1 mutant yeast growth inhibitors. S. cerevisiae tim10-1 ts strain growth, BacTiter-Glo, 24 h. inhibition, % at 20 µM. AID 463213. hit rate 56% among 7,400. shares compounds with tim10-1 inh;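 active means inhibition of yeast growth at or above a set limit in either of two repeat tests at 20 µM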;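 further: tim10-1 mutant grown at permissive 25 °C to find synthetic lethal compounds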
Hits are given with their value; - = inactive; . = no result shown.

SMILES | TIM10 inh | tim23-1 inh | tim10-1 inh | B2AR ag | PfHsp90 set2 | tim10-1 conf
CC1CC(C)(C)OC(c2ccc(C(C)C)cc2)O1 (stereo not given) | . | . | . | - | . | .
Cc1cc(C)c(NC(=O)C2CC(=O)N(C3CCCC3)C2)c(C)c1 (stereo not given) | - | - | - | - | - | .
CC(C)Cn1c(N)c(C(=O)CSc2ccccc2)c(=O)n(C)c1=O | . | . | . | - | - | .
CCn1nc(C)c(NC(=O)c2cnn3c(C(F)F)cc(-c4ccccc4)nc23)c1C | - | - | 42.5 | - | - | -
O=C(NC1(Cc2ccccc2)CCN(CCCc2ccccc2)C1=O)c1ccccc1 (stereo not given) | - | - | - | - | - | .
COc1cc(CN2CCC(Oc3cc(C(=O)NC4CC4)ccc3OC)CC2)cc(OC)c1 | - | - | - | - | - | .
COc1cccc(NC(=O)CN(C)C(=O)c2cc3c(s2)CCC3)c1 | - | - | - | . | . | .
N#C/C(=C\c1ccc(O)c(Br)c1)C(=O)NCc1ccccc1 | - | - | 47.3 | - | - | -
COc1ccc(/C(N)=N/OC(=O)CN(C)S(=O)(=O)c2ccc(C)cc2)cc1 | . | . | . | - | - | .
N/C(=N\OC(=O)CCCc1ccccc1)c1ccc([N+](=O)[O-])cc1 | - | - | 45.8 | - | - | 52.3
CCCCOC(=O)c1ccc(NC(=O)COC(=O)CSc2nc(C)cc(C)n2)cc1 | - | - | 46 | - | - | -
COC(=O)Cn1cnc2c(Cl)nc(F)nc21 | - | - | - | - | - | .
Clc1ccc2c(c1)-c1nnc(Br)n1-c1ccccc1S2 | - | - | 47.5 | - | - | -
CN(C)S(=O)(=O)c1cccc(-c2cn3cc(Cl)ccc3n2)c1 | - | - | 45.3 | - | - | 34.0
COc1cccc(/C=N/NC(=S)NC2CC3CCC2C3)c1OC (stereo not given) | - | - | - | - | - | .
COC(=O)c1c(NC(=O)CSc2ccccc2N)sc(C)c1C | - | - | 46 | - | - | 36
N/C(Cc1ccc([N+](=O)[O-])cc1)=N\OC(=O)Cc1ccccc1 | - | - | 51 | - | - | 41
CCN(CC)CCCNC1=C(Cl)C(=O)c2ccccc2C1=O | - | - | - | - | . | .
Cc1cc(C)n(-c2ccc(C(=O)OCn3nnc4ccccc4c3=O)cc2)n1 | - | - | 49.2 | - | - | 41.8
CC1(C)CCCN(C(=O)c2ccc3c(c2NCCO)C(=O)c2ccccc2C3=O)C1 | - | - | 43 | - | - | -
Cc1ccc(S(=O)(=O)N2CCCCC2)cc1NC(=O)COC(=O)CN1C(=O)NC2(CC(C)CC(C)(C)C2)C1=O (stereo not given) | . | . | . | - | . | .
CN(CC(=O)Nc1ccccc1C(=O)Nc1ccccc1)C1CCCCC1 | - | - | - | - | - | .
NC1=NN(c2c(Cl)cc(Cl)cc2Cl)C(=O)C1 | . | . | . | - | - | .
CCOc1ccccc1Nc1nc(-c2sc(NC(=O)c3ccco3)nc2C)cs1 | - | - | - | - | - | .
O=C(NOCc1cscn1)Nc1ccccc1 | . | . | . | - | - | .
SMILES | TIM10 inh | tim23-1 inh | tim10-1 inh | B2AR ag | PfHsp90 set2 | tim10-1 conf
COc1ccc(-c2oc3ncnc(NCCCN(C)C)c3c2-c2ccc(OC)cc2)cc1 | - | - | 40.1 | - | - | 42.0
COc1ccccc1-c1cc(C(=O)NCc2ccccc2)no1 | - | - | 43.6 | - | - | -
CCOC(=O)c1ccc(NC(=O)Cn2ncc(Cl)c(Cl)c2=O)cc1 | - | - | 40 | 74 | - | -
Cc1cccc(NC(=S)NC(=O)C2CC2)c1 | - | - | - | - | - | .
S=c1[nH]nc(-c2ccccc2)n1/N=C/c1ccc(-c2ccccc2Cl)o1 | - | - | 44.7 | - | - | -
C/C(=N\NC(=O)c1cc2c(s1)CCC(C)C2)c1ccncc1 (stereo not given) | - | - | 53.8 | - | - | 32.2
COc1ccc(NC(=O)c2ccc(Cl)c(S(=O)(=O)N3CCc4ccccc4C3)c2)cn1 | - | - | 47 | - | - | -
CSc1ccc(/C=C/C(=O)c2ccc(NC(=O)C(C)C)cc2)cc1 | - | - | 41.7 | - | - | 40.2
CC(=O)N1c2ccccc2C2CCCC[C@H]21 (stereo not given in full) | - | - | - | - | - | .
Cc1nn(-c2ccccc2)c(Cl)c1C(=O)N1CCN(c2ncnc3c2cnn3-c2ccccc2)CC1 | - | - | 41 | - | - | 32
Cc1ccc(C)c(NC(=O)COC(=O)CNC(=O)C2CCCCC2)c1 | - | - | - | - | - | .
CCOC(=O)C1=C(C)N(C)C(=S)NC1c1cc(OC)ccc1OC (stereo not given) | - | - | - | - | - | .
CCC(=O)NC(=S)Nc1cccc(NC(=O)c2ccccc2Cl)c1 | - | - | 44.8 | - | - | -
COC(=O)C(CC(=O)c1ccc(Br)cc1)n1nc(C)cc1C (stereo not given) | - | - | - | - | - | .
O=C(COC(=O)c1ccccc1NCCO)NNC(=O)c1cccs1 | - | - | - | - | . | .
N#CC(CC(=O)c1ccc(F)cc1)c1ccc2c(c1)OCO2 (stereo not given) | - | - | 41 | - | - | 31
O=C(CCc1ccccc1)C(=O)N1CCCC(C(=O)c2cccc(Cl)c2)C1 (stereo not given) | - | - | 40.0 | - | - | -
CN(CC(=O)O/N=C(\N)c1ccc([N+](=O)[O-])cc1)S(=O)(=O)c1ccc2ccccc2c1 | - | - | 45.3 | - | . | 47.0
Cc1cc(C)n(S(=O)(=O)c2cc(Cl)ccc2Cl)n1 | - | - | 40.3 | - | - | -
O=C(Nc1nc2ccccc2s1)c1c(F)cccc1Cl | - | - | - | - | - | .
OC(CNCc1ccc(-c2ccccc2)cc1)c1ccccc1 (stereo not given) | - | - | - | - | - | .
O=C(NCC(=O)N1CCCCCC1)c1ccc(Br)cc1 | - | - | - | - | - | .
CSC1=NC(C)(C)C=C(/C=C/c2ccc(Cl)cc2Cl)N1 | - | - | - | - | - | .
O=C(NNC(=S)Nc1cccc(Cl)c1)c1ccccc1OC(F)F | - | - | 43 | - | - | -
Cc1ccccc1NC(=S)Nc1ccccn1 | - | - | 46.8 | - | - | -
SMILES | TIM10 inh | tim23-1 inh | tim10-1 inh | B2AR ag | PfHsp90 set2 | tim10-1 conf
O=C(Oc1cc2oc(=O)c3c(c2cc1Cl)CCCC3)c1cccs1 | - | - | 43.0 | - | - | -
CCOC(=O)C1=NN(C(=O)Cc2ccccc2)C(O)(c2ccc(Cl)cc2)C1 (stereo not given) | - | - | 42 | - | - | 32
OC(COCC(F)(F)C(F)(F)C(F)(F)C(F)F)Cn1c2ccc(Cl)cc2c2cc(Cl)ccc21 (stereo not given) | - | - | 41 | - | - | 36
COc1ccc(/C=C(\C#N)C(=O)NCC2CCCO2)cc1OC (stereo not given) | - | - | 40.0 | - | . | -
Cc1cccc(Nc2nnc(SCC3CCCCO3)s2)c1C (stereo not given) | - | - | 48.1 | - | - | 32.8
O=C(Cn1nc(C(=O)O)c2ccccc2c1=O)Nc1cccc(S(=O)(=O)N2CCCC2)c1 | - | - | - | - | . | .
COc1ccc(NC(=O)CN(c2ccc(C)cc2)S(=O)(=O)c2c(C)nn(C)c2C)cc1 | - | - | - | - | - | .
